Rows were chosen to be rich in hits. Some 10% of all compounds tested hit in one or more screens of this group.
BAZ2B block = qHTS Assay for Inhibitors of BAZ2B | 360,000 tested, 4.4% active | Bromodomain adjacent to zinc finger domain protein 2B (Homo sapiens), Q9UIF8 | AlphaScreen BAZ2B-H3K14Ac peptide displacement | Potency, µM (highest dose often 114 µM), hits mostly inhibitors; further: nearly all actives have a fitted effect of over 60% in size
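Protein-peptide AlphaScreen: BAZ2B 50 nM, b-H3K14Ac 50 nM, 1x PBS pH 7.4 + 0.01% Tween-20. Preincubation 30 min RT; cpd 30 min RT (top 110 uM); beads 20 min RT, light-protected.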
GLS inh = qHTS for Inhibitors of Glutaminase (GLS); 410,000 tested, 0.21% active; Potency, µM (top dose mostly 45.5 µM), most hits filed as inhibitors; GLS enzymatic activity, qHTS titration; AID 624170, 2012
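hKGA in 45 mM KH2PO4 pH 8.2, 0.02% Tween-20 with pin-transferred compounds; 1 mM L-glutamine (stock) plus glutamate oxidase/HRP/Amplex Red coupling added. Fluorescence read initially and after 30 min at RT.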
G9a block = qHTS Assay for Inhibitors of Histone Lysine Methyltransferase G9a; AID 504332, 2011; Potency, µM (top dose mostly 102 µM), usual class: inhibitors; G9a H3K9 monomethylation, AlphaScreen, 2 h; 350,000 tested, 8.8% active; Histone-lysine N-methyltransferase EHMT2 (Homo sapiens), Q96KQ7; further: nearly all actives have a fitted effect of over 75% in size
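Compounds were preincubated with 20 nM G9a for 15 min, after which biotinylated H3K9 peptide (500 nM) and SAM (20 uM) started a 2 h room-temperature reaction. Monomethylated product was quantified by antibody-based AlphaScreen chemiluminescence.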
JMJD2A Tudor inh = qHTS Assay for Inhibitors of JMJD2A-Tudor Domain | Lysine-specific demethylase 4A (Homo sapiens), O75164 | AlphaScreen JMJD2A-Tudor / H3K4me3 peptide binding | Potency, µM (top dose mostly 114 µM), most hits filed as inhibitors | 390,000 tested, 4.4% active; further: nearly all actives have a fitted effect of over 50% in size
HP1b chromo inh = HTS for Inhibitors of HP1-beta Chromodomain Interactions with Methylated Histone Tails | 390,000 tested, 0.56% active | Chromobox protein homolog 1 (Homo sapiens), P83916 | AlphaScreen HP1-beta / biotin-H3K9me3 peptide binding | Potency, µM (titrated, usually from 114 µM), actives largely listed as inhibitors; further: nearly all actives have a fitted effect of over 70% in size
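HP1-beta protein (50 nM final) preincubated 30 min at room temperature with biotinylated H3(1-18)K9me3 peptide (50 nM) in PBS pH 7.4, 0.01% Tween-20, then compound added for 30 min. AlphaScreen streptavidin donor/nickel chelate acceptor beads (10 ug/mL final), 30 min dark, luminescence read.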
Large screens that a line does not name were inactive; ! = not active in a repeat. The call rests on the fitted dose curve; in most records, active means well fitted curve in the direction sought with a large enough effect; inconclusive means small, poorly fitted or top-dose-only effect, or another doubt; inactive means no such curve, though single readings can be large; an effect the other way counts as inactive or inconclusive.

CC(=O)Oc1ccc(N2C(=O)C3C4C=CC(C5CC45)C3C2=O)cc1[N+](=O)[O-] (stereo unspecified)	G9a block inconclusive
O=C(CSc1ccsc1[N+](=O)[O-])NCCc1ccccc1	G9a block inconclusive
COc1ccc(S(=O)(=O)N(C(=O)c2ccncc2)c2ccc(OC(=O)c3ccncc3)cc2)cc1	G9a block 35µM
CN(C)CCNC(=O)c1cccc(NS(=O)(=O)c2ccc(Cl)c(Cl)c2)c1	G9a block inconclusive (no result: BAZ2B block)
Cc1cc(C)cc(Nc2ncc3c(n2)CC(c2ccco2)CC3=O)c1 (stereo unspecified)	G9a block inconclusive, JMJD2A Tudor inh 89µM, HP1b chromo inh inconclusive
COc1ccc(C(C)=NNc2ccc([N+](=O)[O-])cc2S(=O)(=O)Nc2ccccc2C(=O)O)c(OC)c1	JMJD2A Tudor inh inconclusive (no result: BAZ2B block, G9a block)
CCOC(=O)C1CCN(CC(=O)N2CCc3ccccc32)CC1	none
Cc1nc(NS(=O)(=O)c2ccccc2C)c2c3c(sc2n1)CCC3	G9a block 44.7µM
CC(/C=C/c1ccc(N(C)C)cc1)=N\N=C(/N)SC1CC(=O)N(c2ccc(C(=O)O)cc2)C1=O (stereo unspecified)	BAZ2B block 50.1µM, G9a block inconclusive, JMJD2A Tudor inh 31.6µM, HP1b chromo inh inconclusive
Cc1ccc(-n2cc(CN(C)Cc3ncc[nH]3)c(-c3cccc(C)c3)n2)cc1	BAZ2B block 50µM, G9a block inconclusive, JMJD2A Tudor inh 32µM
Cc1cc(C)c(CSc2nnc(C)n3c2cc2occc23)c(C)c1	BAZ2B block 40µM, G9a block inconclusive, JMJD2A Tudor inh inconclusive, HP1b chromo inh inconclusive
COc1ccc(S(=O)(=O)N(CC(=O)NCCc2ccccc2)c2ccc(Cl)cc2)cc1	G9a block 16µM
Cc1cccc(-c2nnc(C3CCN(S(=O)(=O)c4cccc(Cl)c4)CC3)o2)c1	G9a block 3.2µM
O=C1ON=C(c2ccc(Cl)cc2)/C1=C/c1ccc(O)cc1	BAZ2B block inconclusive, GLS inh inconclusive, G9a block 50µM
Cn1c(Cc2ccccc2)nnc1SCC(=O)c1cccs1	G9a block 50µM
Cc1ccc(S(=O)(=O)CCC(=O)OCC(=O)Nc2sccc2C#N)cc1	none (no result: BAZ2B block, G9a block, JMJD2A Tudor inh, HP1b chromo inh)
CC(C)OC(=O)c1ccc(NC(=O)c2ccccc2)cc1	none
COc1ccc(NC(=S)Nc2nc(CC(=O)Nc3ccccc3OC)cs2)cc1	JMJD2A Tudor inh inconclusive
O=C(C1CCCCC1)N1CCC(O)(c2ccc(Cl)cc2)CC1	none
CCC(=O)N1CCc2cc(S(=O)(=O)NC(C(=O)NC(C)c3ccccc3)C(C)C)ccc21 (stereo unspecified)	none
Cc1ccc(NC(=O)CN2C(=O)NC3(CCCc4ccccc43)C2=O)cc1S(=O)(=O)N1CCOCC1 (stereo unspecified)	G9a block inconclusive
COc1cc(CCC(=O)OCC(=O)Nc2ccc(F)c(F)c2)cc(OC)c1OC	none
Cc1ccc(Nc2c(-c3ccco3)nc3ccccn23)cc1	BAZ2B block inconclusive, G9a block 39.8µM, JMJD2A Tudor inh inconclusive
CC1=Nc2cc([N+](=O)[O-])ccc2NC(C)(C)C1	BAZ2B block inconclusive, G9a block 32µM, JMJD2A Tudor inh inconclusive
COCCn1c(Cc2ccccc2)nnc1SCC(=O)Nc1oc(C)c2c(C)n[nH]c(=O)c12	G9a block 14.1µM
O=C(C[n+]1ccc(C(=O)N/N=C/c2ccc(O)cc2)cc1)c1ccccc1	BAZ2B block inconclusive, G9a block 14µM
O=C(Nc1cc([N+](=O)[O-])ccc1F)C1CC1	none
Clc1ccc(CCNc2ncnc3nc[nH]c23)cc1	G9a block inconclusive
CCN(CC)CCNC(C(=O)Nc1cc(C(F)(F)F)ccc1Cl)c1ccccc1 (stereo unspecified)	BAZ2B block inconclusive, G9a block 10µM
Oc1ccc(Br)cc1/C=N/N1CCN(Cc2cccc3ccccc23)CC1	JMJD2A Tudor inh inconclusive (no result: G9a block)
OCCN(Cc1ccccc1)Cc1ccc(C(F)(F)F)cc1	BAZ2B block inconclusive, G9a block 28.2µM, JMJD2A Tudor inh 7.94µM, HP1b chromo inh 15.8µM
Cc1nc(NS(=O)(=O)c2ccccc2)sc1C(=O)NNS(=O)(=O)c1ccccc1	G9a block 50µM
c1ccc(Nc2ccccn2)nc1	BAZ2B block inconclusive, G9a block 0.5µM, JMJD2A Tudor inh inconclusive
Cc1ccc(OCCSc2nc3ccccc3n2CC(=O)N2CCCCC2)c(C)c1	G9a block 14µM
C[n+]1ccccc1/C=C/c1ccc([N+](=O)[O-])cc1	G9a block 25µM
COc1cccc(NC(=O)C2CCN(S(=O)(=O)c3ccc4[nH]c(=O)oc4c3)CC2)c1	none
COc1ccccc1CNCC(=O)N1CC(=O)Nc2ccccc21	BAZ2B block 50µM, G9a block 10µM, JMJD2A Tudor inh 20µM
O=C(COc1ccccc1)NNC(=S)NC(=O)c1ccccc1	G9a block 2.2µM, JMJD2A Tudor inh 18µM (no result: BAZ2B block)
CN(CC(=O)NCc1ccco1)S(=O)(=O)c1cccc2cccnc12	G9a block 71µM
O=C(O)c1ccc(-c2noc(-c3ccccc3F)n2)cc1	none (no result: BAZ2B block, G9a block)
O=C(NCCCNC(=O)c1cnccn1)c1ccc(Cl)cc1	none
O=C1C(C2=NC(C(=O)O)C3C(=O)N(c4ccccc4)C(=O)C23)=C(O)c2ccccc21 (stereo unspecified)	G9a block inconclusive, JMJD2A Tudor inh 16µM
O=C(CN1C(=O)N/C(=C\c2ccccc2OCc2ccc(C(=O)O)cc2)C1=O)Nc1ccc(F)cc1	BAZ2B block 71µM, HP1b chromo inh inconclusive
CC1CCN(C2=C(NS(=O)(=O)c3ccc(Br)cc3)C(=O)c3ccccc3C2=O)CC1	BAZ2B block 4.47µM, G9a block 8.91µM, JMJD2A Tudor inh 8.91µM, HP1b chromo inh 6.31µM
COc1ccc(CCNC[C@H](O)COc2cccc(C)c2)cc1OC	none (no result: BAZ2B block, G9a block, JMJD2A Tudor inh, HP1b chromo inh)
CC(C)Cc1ccccc1O	none (no result: GLS inh, JMJD2A Tudor inh, HP1b chromo inh)
CNc1ncnc2c1ncn2[C@H]1C[C@H](OP(=O)(O)O)[C@@H](COP(=O)(O)O)O1	G9a block 20µM! (no result: BAZ2B block, GLS inh, JMJD2A Tudor inh, HP1b chromo inh)
O=C1CCc2cc(S(=O)(=O)N3CCN(c4cccc(C(F)(F)F)c4)CC3)ccc2N1	none (no result: G9a block)
COC(=O)CSc1ccc(S(=O)(=O)N2CCC(C)CC2)cc1[N+](=O)[O-]	none
O=C1NC(=O)/C(=C\c2ccccc2OCc2ccccc2)S1	none
CC(C)Nc1nc(NC(N)=S)nc(NC(C)C)n1	G9a block 2.5µM
CCCCNCCOc1ccccc1-c1ccccc1	BAZ2B block inconclusive, G9a block inconclusive, JMJD2A Tudor inh 3.55µM, HP1b chromo inh inconclusive
Cc1ccc(NC2=C(N3CCCCC3)C(=O)c3ccccc3C2=O)cc1	G9a block 5.6µM, JMJD2A Tudor inh 14µM, HP1b chromo inh inconclusive
CC/C(=N/O)c1cnnc(SC)n1	none
Cc1ccc(NC(=O)Cn2c(CCC(=O)O)ccc2-c2cccs2)cc1Cl	BAZ2B block inconclusive, G9a block 45µM, JMJD2A Tudor inh inconclusive

High-throughput results deposited in PubChem by National Center for Advancing Translational Sciences (NCATS).
